# In all, about 310,000 compounds went through this assay and about 1,900 (0.61%) were called active. A call without a number means that no potency is given here. Inconclusive results (about 8%) are left out. Calls come from the whole dose curve; tested in A549 cells. Many of the other results were omitted from the sample, so actives are more common in it than they were.
# Assay: qHTS for Stage-Specific Inhibitors of Vaccinia Orthopoxvirus: mCherry Reporter Primary qHTS; note: nearly all actives have a fitted effect of over 35% in size
# Conditions: Vaccinia virus mCherry reporter infection, fluorescence; series mostly up to 36.5 µM
# Potency is the fitted concentration of half-maximal effect.
row,SMILES,Potency
1,CC(C)n1ncc2c(C(=O)N3CCN(Cc4cccs4)CC3)cc(C3CC3)nc21,inactive
2,CC1=C(C(=O)Nc2ccccc2)SCCO1,inactive
3,CCOc1ccc(S(=O)(=O)Nc2ccc(OC)nc2)cc1,inactive
4,Cc1cc(C)c2c(=O)n3c(nc2c1)C(CC(C)C)NC(=O)c1cc2ccccc2cc1-3 (stereo not drawn),10 µM (active)
5,CCC(C)C(=O)O[C@@H]1C[C@@]2(C)C(c3ccoc3)OC(=O)CC23OC2(C)O[C@@]14[C@@]1(C)C(CC(=O)OC)C5(C)CC1(O)C(O)(C5OC(=O)C1(C)OC1C)C(OC(C)=O)[C@@]34O2 (stereo partly drawn),inactive
6,CCC1NC(=O)c2cccnc2-n2c1nc1ccc(C)cc1c2=O (stereo not drawn),inactive
7,CN(Cc1ccccc1)c1ccc(/C=C/c2ccnc3ccccc23)cc1,inactive
8,CC1(C(=O)Nc2cccc(Oc3ccccc3)c2)CCN1Cc1ccccc1Cl (stereo not drawn),inactive
9,CN(C(=O)c1cccc(NC(=O)Cc2cccc([N+](=O)[O-])c2)c1)C1CCCCC1,10 µM (active)
10,COC(=O)[C@]12CCCCC=C1N(CCC1=CCCCC1)C(=O)[C@H](CC(=O)N1CCSCC1)C2,inactive
11,COCc1cccc(-c2csc(C(O)c3ccc(F)cc3)n2)c1 (stereo not drawn),inactive
12,CCCC[C@@H]1CN=C(N)N1CCc1cccc(F)c1,inactive
13,COc1ccc(C2OC(CCc3ccccc3)Cc3[nH]c(=S)[nH]c(=O)c32)cc1 (stereo not drawn),inactive
14,CCCC[C@@H]1CN=C(N)N1CCCC,inactive
15,CN(C)CCNC(=O)c1ccc(Cl)c2cc3ccccc3nc12,1.78 µM (active)
16,CN(Cc1ccccc1)C(=O)c1ccc(COc2ccccc2)cc1,inactive
17,CC(=O)c1cccc(-c2cnc3c(NC=O)cc(-c4ccccc4Oc4ccccc4)cn23)c1,inactive
18,O=C(CC(CC(=O)c1ccccc1)c1ccco1)c1ccccc1,inactive
19,CCOC(=O)[C@]12CCCC=C1N(CCC1=CCCCC1)C(=O)[C@H](CC(=O)N1CCN(C(=O)c3ccco3)CC1)C2,inactive
20,CCc1nc2c(OCc3cccc(OC)c3)cccn2c1N(C)C(=O)C(C)C,inactive
21,CCOc1ccc(C(NC(=O)c2cc(OC)c(OC)c(OC)c2)c2cc(Cl)c3cccnc3c2O)cc1 (stereo not drawn),10 µM (active)
22,COc1ccc(NC(=O)CN2C(=O)NC(C)(c3ccccc3)C2=O)cn1 (stereo not drawn),inactive
23,CN(C)S(=O)(=O)c1cccc(NC(=O)COC(=O)c2cc(=O)[nH]c(=O)[nH]2)c1,inactive

# Reference: PubChem BioAssay AID720579 (National Center for Advancing Translational Sciences (NCATS), 2013)
